# About 79,000 compounds went through this panel and 15% of them were active in at least one assay; those are over-represented in the sample as a whole. Values without a mark were called inactive. The source made the active and inactive calls. Rule as the data show it: active = growth inhibition above about 70%; inactive = the rest.
# How the values were obtained:
# [1] = NCI Yeast Anticancer Drug Screen. Data for the rad50 strain (AID 155);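 also: 0% = growth of vehicle-only cultures of the same strain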; settings: S. cerevisiae rad50 strain growth inhibition, stronger effect = higher value
# Method in brief: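 Growth of the mutant yeast was measured after compound exposure and referenced to vehicle-treated cultures.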
# [2] = NCI Yeast Anticancer Drug Screen. Data for the mec2-1 strain (AID 157); settings: S. cerevisiae mec2-1 strain, stronger effect = higher value
# Method in brief: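 Compounds were applied to mec2-1 yeast cells. Their growth was then compared with that of vehicle-treated cultures to give growth inhibition.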
# [3] = NCI Yeast Anticancer Drug Screen. Data for the sgs1 mgt1 strain (AID 161);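 also: 0% = growth of cultures given vehicle only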; settings: S. cerevisiae sgs1 mgt1 strain, stronger effect = higher value
# Method in brief: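 Yeast cells carrying a defined DNA-repair defect were exposed to test compounds. Growth inhibition was measured relative to vehicle-treated controls.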
# [4] = NCI Yeast Anticancer Drug Screen. Data for the cln2 rad14 strain (AID 165);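 also: 0% = growth equal to vehicle treated cultures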; settings: S. cerevisiae cln2 rad14 strain, stronger effect = higher value
# Method in brief: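 Strain: cln2 rad14 yeast, altered in cell cycle control and DNA damage repair. Read-out: growth inhibition vs vehicle.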
# [5] = NCI Yeast Anticancer Drug Screen. Data for the bub3 strain (AID 167); settings: S. cerevisiae bub3 mutant strain, stronger effect = higher value
# Method in brief: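 Whole-cell yeast assay. The mutant strain was incubated with compounds, and growth inhibition was determined by comparison with vehicle-treated cells.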
# [6] = NCI Yeast Anticancer Drug Screen. Data for the mlh1 rad18 strain (AID 175); settings: S. cerevisiae mlh1 rad18 strain growth inhibition, stronger effect = higher value
# Method in brief: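 A repair-deficient yeast strain is exposed to test compound, and growth is scored relative to vehicle-treated controls.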
# [7] = at 5.0 µM (retest, dose inferred, filed as 0.5)
# [8] = at 50.0 µM (retest, dose inferred, filed as 5.0)
SMILES,"growth inhibition [1, 7]","growth inhibition [1, 8]",growth inhibition ([1]; at 50.0 µM),"growth inhibition [2, 7]","growth inhibition [2, 8]",growth inhibition ([2]; at 50.0 µM),"growth inhibition [3, 7]","growth inhibition [3, 8]",growth inhibition ([3]; at 50.0 µM),"growth inhibition [4, 7]","growth inhibition [4, 8]",growth inhibition ([4]; at 50.0 µM),"growth inhibition [5, 7]","growth inhibition [5, 8]",growth inhibition ([5]; at 50.0 µM),"growth inhibition [6, 7]","growth inhibition [6, 8]",growth inhibition ([6]; at 50.0 µM)
FC(F)(F)C(C1=NC(C(F)(F)F)(C(F)(F)F)N=C(N2CCOCC2)O1)C(F)(F)F,24%,33%,24.8%,16%,28%,71.8% (active),20%,48%,30.4%,26%,45%,60.4%,36%,80% (active),13.6%,51%,66%,39.6%
COc1cc(/C=C(/C)C[N+](=O)[O-])ccc1O,54%,99% (active),99.5% (active),23%,99% (active),99.8% (active),15%,93% (active),99.8% (active),13%,99% (active),98.8% (active),36%,99% (active),98.8% (active),25%,99% (active),99.5% (active)
Nc1c(/C=C/c2cc3cc(C4=NCCN4)ccc3o2)[nH]c2cc(C3=NCCN3)ccc12,13%,98% (active),97.5% (active),22%,98% (active),98% (active),-2%,99% (active),98.2% (active),-22%,97% (active),97.4% (active),7%,98% (active),97% (active),13%,97% (active),97.8% (active)
O=C1c2ccccc2C(=O)c2sc(Nc3ccc(Cl)cc3)nc21,79% (active),97% (active),90.5% (active),84% (active),99% (active),92.9% (active),97% (active),99% (active),93.8% (active),58%,98% (active),88.8% (active),98% (active),99% (active),91.6% (active),85% (active),98% (active),91.2% (active)
C/C(=N\NC(=S)NCc1ccccc1)c1nccnc1C,23%,98% (active),90.9% (active),19%,99% (active),89% (active),35%,99% (active),82.9% (active),35%,98% (active),85.9% (active),52%,99% (active),83.3% (active),27%,98% (active),91.7% (active)
O=C1c2c(O)ccc(O)c2C(=O)c2c(O)ccc(O)c21,-23%,22%,21.4%,1%,-12%,18.2%,-12%,10%,12.3%,-10%,-2%,41%,-14%,8%,16.5%,8%,-2%,4.25%
COc1ccc2nc3cc(Cl)ccc3c(Nc3ccc(O)c(CNCCO)c3)c2c1,-27%,63%,88.9% (active),-1%,-6%,31.9%,-5%,44%,81% (active),-2%,-11%,17.2%,0%,-4%,-7.15%,-9%,12%,29.6%
CC(NNC(=S)N1CC2CCC(CC2)C1)c1cc2ccccc2cn1 (stereo not given),97% (active),97% (active),96.9% (active),97% (active),99% (active),97.4% (active),98% (active),99% (active),94.5% (active),72% (active),61%,92.6% (active),98% (active),99% (active),98.2% (active),98% (active),99% (active),98% (active)
CC1=CC2C(O)(CC(CO)=CC3C4C(C)(C)C4(OC(=O)c4ccccc4)C(OC(=O)c4ccccc4)C(C)C32O)C1=O (stereo not given),95% (active),96% (active),90.3% (active),96% (active),98% (active),91.7% (active),96% (active),97% (active),92% (active),73% (active),97% (active),88.3% (active),95% (active),96% (active),89.2% (active),97% (active),97% (active),88.6% (active)
O=S=C(c1ccccc1)N(Cc1ccccc1)Cc1ccccc1,-1%,94% (active),96% (active),-1%,95% (active),96.2% (active),0%,98% (active),96.7% (active),10%,90% (active),69.7%,22%,93% (active),96.8% (active),1%,95% (active),94.2% (active)
